Results taken from PubChem BioAssay AID1159580 (chemical genetic matrix, 2015).
Where “and” joins values, the source holds several entries; their conditions need not be identical. Equal entries are not always repeated. Out of some 5,500 compounds screened, about 2,000 (36%) were called active. Another 18% or so got no clear call; they are omitted. No stated cut-off is given here; in the data, active means normalized growth mostly below about 0.91 (no sharp cut-off); inconclusive means no clear call, values can overlap the other calls; inactive means mostly above about 0.92. This is one part of the list. Some compounds were tested as several samples or in several runs, with calls that do not always agree.

Test: chemical genetic growth profiling, strain panel (AID 1159580);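 further: tested at 20 µM; growth read once vehicle control cultures reached saturation at 30 °C; 1 = growth at the plate median or of vehicle wells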
Details: growth OD

Measured: normalized growth

CN1CCc2cccc3c2C1Cc1ccc(O)c(O)c1-3 (stereo not drawn)
1 (inactive) and 0.35 (active): S. cerevisiae deletion strains, locus YJR075W, strain HOC1, stronger effect = lower value
inactive: S. cerevisiae deletion strains, locus YKL009W, strain mrt4, stronger effect = lower value 1.01 | S. cerevisiae deletion strains, locus YKL068W, stronger effect = lower value 0.996 | S. cerevisiae deletion strains, locus YKL085W, strain MDH1 (second series), stronger effect = lower value 1 | S. cerevisiae deletion strains, locus YKL085W, strain MDH1, stronger effect = lower value 1 | S. cerevisiae deletion strains, locus YKL190W, strain CNB1, stronger effect = lower value 1.01 | S. cerevisiae deletion strains, locus YKR001C, strain vps1, stronger effect = lower value 1 | S. cerevisiae deletion strains, locus YKR026C, strain gcn3, stronger effect = lower value 1.01 | S. cerevisiae deletion strains, locus YKR091W, strain srl3, stronger effect = lower value 0.993 | S. cerevisiae deletion strains, locus YLL001W, strain dnm1, stronger effect = lower value 0.967 | S. cerevisiae deletion strains, locus YLL026W, stronger effect = lower value 0.988 | S. cerevisiae deletion strains, locus YLL041C, strain sdh2, stronger effect = lower value 0.995 | S. cerevisiae deletion strains, locus YLR039C, strain RIC1, stronger effect = lower value 1.04 | S. cerevisiae deletion strains, locus YLR058C, strain SHM2, stronger effect = lower value 1.01 | S. cerevisiae deletion strains, locus YLR102C, strain apc9, stronger effect = lower value 0.997 | S. cerevisiae deletion strains, locus YLR113W, strain HOG1, stronger effect = lower value 1.02 | S. cerevisiae deletion strains, locus YLR221C, strain rsa3, stronger effect = lower value 0.932 | S. cerevisiae deletion strains, locus YLR258W, strain gsy2, stronger effect = lower value 0.958 | S. cerevisiae deletion strains, locus YLR262C, strain YPT6, stronger effect = lower value 1.09 | S. cerevisiae deletion strains, locus YLR268W, strain sec22, stronger effect = lower value 1.01 | S. cerevisiae deletion strains, locus YLR330W, strain CHS5, stronger effect = lower value 1.01 | S. cerevisiae deletion strains, locus YLR342W, strain FKS1 (second series), stronger effect = lower value 1.02 | S. cerevisiae deletion strains, locus YLR357W, strain rsc2, stronger effect = lower value 0.889 | S. cerevisiae deletion strains, locus YLR370C, strain arc18, stronger effect = lower value 0.96 | S. cerevisiae deletion strains, locus YLR371W, strain rom2, stronger effect = lower value 0.996 | S. cerevisiae deletion strains, locus YLR384C, strain iki3, stronger effect = lower value 1 | S. cerevisiae deletion strains, locus YLR418C, strain cdc73, stronger effect = lower value 1.01 | S. cerevisiae deletion strains, locus YML016C, strain PPZ1, stronger effect = lower value 1.01 | S. cerevisiae deletion strains, locus YML032C, strain rad52, stronger effect = lower value 0.99 | S. cerevisiae deletion strains, locus YML120C, strain ndi1, stronger effect = lower value 0.993 | S. cerevisiae deletion strains, locus YML124C, strain tub3, stronger effect = lower value 0.99 | S. cerevisiae deletion strains, locus YMR078C, strain ctf18, stronger effect = lower value 0.988 | S. cerevisiae deletion strains, locus YMR125W, strain sto1, stronger effect = lower value 0.966 | S. cerevisiae deletion strains, locus YMR129W, stronger effect = lower value 1 | S. cerevisiae deletion strains, locus YMR205C, strain PFK2, stronger effect = lower value 0.93 | S. cerevisiae deletion strains, locus YMR223W, strain ubp8, stronger effect = lower value 0.994 | S. cerevisiae deletion strains, locus YMR231W, strain pep5, stronger effect = lower value 0.972 | S. cerevisiae deletion strains, locus YMR307W, strain GAS1, stronger effect = lower value 1.03 | S. cerevisiae deletion strains, locus YNL067W, strain RPL9B, stronger effect = lower value 0.998 | S. cerevisiae deletion strains, locus YNL128W, strain TEP1, stronger effect = lower value 1.01 and 0.937 | S. cerevisiae deletion strains, locus YNL153C, strain GIM3, stronger effect = lower value 1 | S. cerevisiae deletion strains, locus YNL175C, strain NOP13, stronger effect = lower value 0.96 | S. cerevisiae deletion strains, locus YNL183C, strain NPR1, stronger effect = lower value 0.984 | S. cerevisiae deletion strains, locus YNL197C, strain WHI3, stronger effect = lower value 0.931 | S. cerevisiae deletion strains, locus YNL224C, strain SQS1, stronger effect = lower value 1.05 | S. cerevisiae deletion strains, locus YNL233W, strain BNI4, stronger effect = lower value 1.01 | S. cerevisiae deletion strains, locus YNL250W, strain rad50, stronger effect = lower value 1.01 | S. cerevisiae deletion strains, locus YNL271C, strain bni1, stronger effect = lower value 0.985 | S. cerevisiae deletion strains, locus YNL298W, strain CLA4, stronger effect = lower value 0.992 | S. cerevisiae deletion strains, locus YNL307C, strain MCK1, stronger effect = lower value 0.991 | S. cerevisiae deletion strains, locus YNL322C, strain KRE1 (second series), stronger effect = lower value 1.01 | S. cerevisiae deletion strains, locus YNR049C, strain mso1, stronger effect = lower value 0.98 | S. cerevisiae deletion strains, locus YNR052C, strain pop2, stronger effect = lower value 0.987 | S. cerevisiae deletion strains, locus YOL006C, strain TOP1, stronger effect = lower value 0.926 | S. cerevisiae deletion strains, locus YOL012C, strain htz1 1.12 | S. cerevisiae deletion strains, locus YOL147C, strain pex11, stronger effect = lower value 0.992 | S. cerevisiae deletion strains, locus YOR001W, strain rrp6, stronger effect = lower value 0.944 | S. cerevisiae deletion strains, locus YOR061W, strain CKA2, stronger effect = lower value 1.02 | S. cerevisiae deletion strains, locus YOR069W, strain VPS5, stronger effect = lower value 1.01 | S. cerevisiae deletion strains, locus YOR080W, strain dia2, stronger effect = lower value 0.993 | S. cerevisiae deletion strains, locus YOR136W, strain idh2, stronger effect = lower value 0.987 | S. cerevisiae deletion strains, locus YOR144C, strain elg1, stronger effect = lower value 0.998 | S. cerevisiae deletion strains, locus YOR184W, strain ser1, stronger effect = lower value 1.02 | S. cerevisiae deletion strains, locus YOR231W, strain MKK1, stronger effect = lower value 1.06 | S. cerevisiae deletion strains, locus YOR290C, strain snf2, stronger effect = lower value 0.979 | S. cerevisiae deletion strains, locus YOR316C, strain cot1, stronger effect = lower value 0.992 | S. cerevisiae deletion strains, locus YPL078C, strain atp4, stronger effect = lower value 0.988 | S. cerevisiae deletion strains, locus YPL106C, strain sse1, stronger effect = lower value 0.94 | S. cerevisiae deletion strains, locus YPL240C, strain hsp82, stronger effect = lower value 1.01 | S. cerevisiae deletion strains, locus YPL256C, strain CLN2, stronger effect = lower value 1.06 | S. cerevisiae deletion strains, locus YPR119W, strain clb2, stronger effect = lower value 0.994 | S. cerevisiae deletion strains, locus YPR141C, strain kar3, stronger effect = lower value 0.997 | S. cerevisiae deletion strains, locus YPR163C, strain tif3, stronger effect = lower value 0.986 | S. cerevisiae deletion strains, locus YPR167C, strain met16, stronger effect = lower value 0.998 | S. cerevisiae deletion strains, strain wtn01, stronger effect = lower value 1 | S. cerevisiae strains, strain wild type, stronger effect = lower value 1.01
active: S. cerevisiae deletion strains, locus YKL160W, strain elf1, stronger effect = lower value 0.871 | S. cerevisiae deletion strains, locus YLR027C, strain aat2, stronger effect = lower value 0.918 | S. cerevisiae deletion strains, locus YLR262C, strain YPT6 (second series), stronger effect = lower value 0.645 | S. cerevisiae deletion strains, locus YLR320W, strain mms22, stronger effect = lower value 0.8 | S. cerevisiae deletion strains, locus YLR342W, strain FKS1, stronger effect = lower value 0.855 | S. cerevisiae deletion strains, locus YMR058W, strain fet3, stronger effect = lower value 0.573 | S. cerevisiae deletion strains, locus YNL071W, strain lat1, stronger effect = lower value 0.627 | S. cerevisiae deletion strains, locus YNL209W, strain ssb2, stronger effect = lower value 0.808 | S. cerevisiae deletion strains, locus YNL248C, strain rpa49, stronger effect = lower value 0.858 | S. cerevisiae deletion strains, locus YOR070C, strain gyp1, stronger effect = lower value 0.864 | S. cerevisiae deletion strains, locus YOR083W, strain WHI5 (second series), stronger effect = lower value 0.815 | S. cerevisiae deletion strains, locus YOR083W, strain WHI5, stronger effect = lower value 0.875 | S. cerevisiae deletion strains, locus YOR106W, strain vam3, stronger effect = lower value 0.607 | S. cerevisiae deletion strains, locus YOR265W, strain rbl2, stronger effect = lower value 0.91 | S. cerevisiae deletion strains, locus YOR270C, strain vph1, stronger effect = lower value 0.597 | S. cerevisiae deletion strains, locus YPL051W, strain arl3, stronger effect = lower value 0.746 | S. cerevisiae deletion strains, locus YPL241C, strain CIN2, stronger effect = lower value 0.311
